# Data as given in PubChem BioAssay (EPA / NIEHS).
# Inconclusive results are not listed. Activity calls are given as the source filed them. The calls were made as follows: active = hit-call score of the fitted dose curve at least 0.9, where 1 is the maximum; inconclusive = response in the unintended direction; inactive = score below 0.9.
# What was measured:
# [1] = target: sheep Cyclooxygenase-1 (Cox1), PTGS1 (gene 443551) (UniProt P05979); test: NVS_ENZ_oCOX1: NovaScreen (NVS) Enzymatic Assay for sheep Cyclooxygenase-1 (Cox1) (AID 2283239);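 also: actives reduce cyclooxygenase activity so potencies are for inhibitors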
# In short: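 Colorimetric enzyme readout using sheep seminal-vesicle cyclooxygenase-1, measured 0.66 h post-dosing. Single-concentration duplicates at 25 uM first, then concentration series for actives, with DMSO as baseline and plate controls.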
# [2] = target: Beta-2 adrenergic receptor (Homo sapiens) (UniProt P07550); test: NVS_GPCR_hAdrb2: NovaScreen (NVS) G Protein-Coupled Receptor Assay for human Adrenergic, Beta 2 Receptor (Adrb2) (AID 2283261)
# In short: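 Compounds screened in duplicate at 25 uM, then actives in concentration series. Human beta-2 receptor from CHO material, cell-free; radioligand displacement after 1 h measured by filtration and scintillation against DMSO baseline.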
# [3] = target: human Dopamine Receptor D2 (DRD2), DRD2 (gene 1813) (UniProt P14416); test: NVS_GPCR_hDRD2s: NovaScreen (NVS) G Protein-Coupled Receptor Assay for human Dopamine Receptor D2 (DRD2) (AID 2283266)
# In short: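 Test compound (25 uM, duplicate in the primary screen; concentration series at follow-up) competed with radioligand for human DRD2 in CHO-derived membrane protein. Filter-based scintillation counting was done 1.5 hours after dosing, with loss of signal analysed against DMSO.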
# [4] = target: human Adrenergic, Alpha 2c Receptor (Adra2C), ADRA2C (gene 152) (UniProt P18825); test: NVS_GPCR_hAdra2C: NovaScreen (NVS) G Protein-Coupled Receptor Assay for human Adrenergic, Alpha 2c Receptor (Adra2C) (AID 2283259)
# In short: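 Screened first in duplicate at 25 uM, with actives then run as concentration series. Membranes from Sf9 cells were exposed for 1 h, and displacement of radioligand was counted after filtration, using DMSO as baseline.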
# [5] = target: rat Monoamine Oxidase, MAO-B, Peripheral (MAOBP), Maob (gene 25750) (UniProt P19643); test: NVS_ENZ_rMAOBP: NovaScreen (NVS) Enzymatic Assay for rat Monoamine Oxidase, MAO-B, Peripheral (MAOBP) (AID 2283242)
# [6] = system: rat Monoamine Oxidase, MAO-A, Central (MAOAC), gene 29253; test: NVS_ENZ_rMAOAC: NovaScreen (NVS) Enzymatic Assay for rat Monoamine Oxidase, MAO-A, Central (MAOAC) (AID 2283243);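 also: potency refers to inhibition seen as signal drop below DMSO baseline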
# In short: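 Lysate-based radiometric enzyme assay using rat brain tissue; 1.5 h treatment; 25 uM single-point duplicate screen, concentration-response follow-up; loss of signal versus DMSO.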
# [7] = target: guinea pig Opioid, Kappa 1 Receptor (OpiateK), OPRK1 (gene 100135587) (UniProt P41144); test: NVS_GPCR_gOpiateK: NovaScreen (NVS) G Protein-Coupled Receptor Assay for guinea pig Opioid, Kappa 1 Receptor (OpiateK) (AID 2283252);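 also: active means reduced radioligand binding relative to DMSO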
# In short: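 Radioligand binding to kappa opioid receptor in guinea pig cerebellar membranes, read by filtration and scintillation at 2 h. Compounds first tested in duplicate at 25 uM, then actives in concentration series; signal loss fitted against DMSO.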
# [8] = target: guinea pig Leukotriene D4 Receptor (LTD4), CYSLTR1 (gene 100135514) (UniProt Q2NNR5); test: NVS_GPCR_gLTD4: NovaScreen (NVS) G Protein-Coupled Receptor Assay for guinea pig Leukotriene D4 Receptor (LTD4) (AID 2283248)
# In short: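 Guinea pig lung membrane preparation; bound radioligand measured by filter scintillation after 1 h, loss of signal versus DMSO marking displacement. Compounds tested at 25 uM in duplicate, hits retested to max 50 uM.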
# [9] = target: human Adenosine A1 Receptor (AdoRA1), ADORA1 (gene 134) (UniProt P30542); test: NVS_GPCR_hAdoRA1: NovaScreen (NVS) G Protein-Coupled Receptor Assay for human Adenosine A1 Receptor (AdoRA1) (AID 2283254)
# In short: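 Hum. cortical membranes + radioligand, cmpd 1 h; filtration, scintillation count. Readout = decrease vs DMSO. Primary 25 uM dup; hits → conc. series.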
# [10] = target: human Adenosine A2a Receptor (AdoRA2a), ADORA2A (gene 135) (UniProt P29274); test: NVS_GPCR_hAdoRA2a: NovaScreen (NVS) G Protein-Coupled Receptor Assay for human Adenosine A2a Receptor (AdoRA2a) (AID 2283256)
# In short: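 HEK293-derived receptor preparation, radioligand displacement, 1.5 h, filtration + scintillation read. Loss of bound signal scored vs DMSO. Single-point 25 uM in duplicate first, then concentration-response for actives.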
# [11] = system: guinea pig Leukotriene B4 Receptor (LTB4), gene 100379538; test: NVS_GPCR_gLTB4: NovaScreen (NVS) G Protein-Coupled Receptor Assay for guinea pig Leukotriene B4 Receptor (LTB4) (AID 2283247)
# In short: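 Membranes from guinea pig spleen incubated 2 h with radioligand and compound; bound counts measured by filtration and scintillation. Screened first at 25 uM in duplicate, then actives titrated to a 50 uM top concentration relative to DMSO.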
# [12] = target: human Serotonin, 5-Hydroxytryptamine Receptor 6 (5HT6), HTR6 (gene 3362) (UniProt P50406); test: NVS_GPCR_h5HT6: NovaScreen (NVS) G Protein-Coupled Receptor Assay for human Serotonin, 5-Hydroxytryptamine Receptor 6 (5HT6) (AID 2283253)
# In short: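 Filter scintillation counting of radioligand displacement from HEK293-expressed 5HT6, 1 hour post-dose, with loss of signal relative to DMSO. Single 25 uM duplicates first, with concentration series for confirmation.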
# [13] = target: human Adrenergic, Alpha 2A Receptor (Adra2A), ADRA2A (gene 150) (UniProt P08913); test: NVS_GPCR_hAdra2A: NovaScreen (NVS) G Protein-Coupled Receptor Assay for human Adrenergic, Alpha 2A Receptor (Adra2A) (AID 2283257)
# In short: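 Displacement of a specific radioligand from HT29 membrane protein was counted by filter scintillation after 1 h. Compounds were screened in duplicate at 25 uM, and actives were retested in concentration series. Fitting was positive-direction against DMSO.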
# [14] = target: human Serotonin, 5-Hydroxytryptamine Receptor 5A (5HT5A), HTR5A (gene 3361) (UniProt P47898); test: NVS_GPCR_h5HT5A: NovaScreen (NVS) G Protein-Coupled Receptor Assay for human Serotonin, 5-Hydroxytryptamine Receptor 5A (5HT5A) (AID 2283251)
# In short: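 Membranes from HEK293 cells, radioligand binding read by filtration and scintillation after 1 h. Single-concentration duplicate testing at 25 uM, then concentration-response for actives; positive-direction fitting relative to DMSO.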
# [15] = target: human Adrenergic, Beta 1 Receptor (Adrb1), ADRB1 (gene 153) (UniProt P08588); test: NVS_GPCR_hAdrb1: NovaScreen (NVS) G Protein-Coupled Receptor Assay for human Adrenergic, Beta 1 Receptor (Adrb1) (AID 2283258)
# In short: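 Membranes/protein extracted from human neuroepithelioma cells, radioligand competition binding read by filtration and scintillation 2 h post-dose. Single 25 uM duplicate screen, then concentration-response follow-up; DMSO as negative control.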
# [16] = target: human Endothelin Receptor Type B (ETB), EDNRB (gene 1910) (UniProt P24530); test: NVS_GPCR_hETB: NovaScreen (NVS) G Protein-Coupled Receptor Assay for human Endothelin Receptor Type B (ETB) (AID 2283267)
# In short: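 Filter-based scintillation readout of radioligand displacement, 4 h, using membranes from human astrocytoma cells. Actives from a 25 uM duplicate screen were retested in concentration-response (top 50 uM) relative to DMSO baseline.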
# [17] = system: bovine Angiotensin II Receptor Type 2 (AT2), gene 407157; test: NVS_GPCR_bAT2: NovaScreen (NVS) G Protein-Coupled Receptor Assay for bovine Angiotensin II Receptor Type 2 (AT2) (AID 2283240)
# In short: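 Radioligand displacement on bovine cerebellar membranes, 1 hour incubation, filter-based scintillation counting; loss of signal vs DMSO. Duplicate single-point screen at 25 uM, then concentration-response to 50 uM maximum.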
# [18] = target: Adenosine receptor A1 (Bos taurus) (UniProt P28190); test: NVS_GPCR_bAdoR_NonSelective: NovaScreen (NVS) G Protein-Coupled Receptor Assay for bovine Adenosine Receptor (AdoR), Non-selective Binding (AID 2283244)
# In short: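 Cell-free binding with membranes from bovine striatum: radioligand displaced by test chemical, read after 1 h by filtration and scintillation. Single-point 25 uM duplicate primary, 50 uM top concentration in follow-up curves, DMSO baseline.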
# human Adrenergic, Beta 1 Receptor (Adrb1), ADRB1 (gene 153), sequence (P08588 whole entry, looked up): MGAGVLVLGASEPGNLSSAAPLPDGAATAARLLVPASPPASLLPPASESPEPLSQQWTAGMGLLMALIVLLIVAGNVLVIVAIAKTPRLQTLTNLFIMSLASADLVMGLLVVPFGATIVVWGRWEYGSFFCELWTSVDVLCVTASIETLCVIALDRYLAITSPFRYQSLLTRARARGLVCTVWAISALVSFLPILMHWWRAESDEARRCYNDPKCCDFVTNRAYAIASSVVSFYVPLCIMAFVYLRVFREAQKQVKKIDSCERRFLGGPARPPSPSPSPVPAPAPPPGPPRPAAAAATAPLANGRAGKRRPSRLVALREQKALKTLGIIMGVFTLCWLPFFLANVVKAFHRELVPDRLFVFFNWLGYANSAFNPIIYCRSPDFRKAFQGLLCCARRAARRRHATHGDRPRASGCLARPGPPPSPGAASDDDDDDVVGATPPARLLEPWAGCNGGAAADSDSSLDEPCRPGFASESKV
# sheep Cyclooxygenase-1 (Cox1), PTGS1 (gene 443551), sequence (P05979 whole entry, looked up): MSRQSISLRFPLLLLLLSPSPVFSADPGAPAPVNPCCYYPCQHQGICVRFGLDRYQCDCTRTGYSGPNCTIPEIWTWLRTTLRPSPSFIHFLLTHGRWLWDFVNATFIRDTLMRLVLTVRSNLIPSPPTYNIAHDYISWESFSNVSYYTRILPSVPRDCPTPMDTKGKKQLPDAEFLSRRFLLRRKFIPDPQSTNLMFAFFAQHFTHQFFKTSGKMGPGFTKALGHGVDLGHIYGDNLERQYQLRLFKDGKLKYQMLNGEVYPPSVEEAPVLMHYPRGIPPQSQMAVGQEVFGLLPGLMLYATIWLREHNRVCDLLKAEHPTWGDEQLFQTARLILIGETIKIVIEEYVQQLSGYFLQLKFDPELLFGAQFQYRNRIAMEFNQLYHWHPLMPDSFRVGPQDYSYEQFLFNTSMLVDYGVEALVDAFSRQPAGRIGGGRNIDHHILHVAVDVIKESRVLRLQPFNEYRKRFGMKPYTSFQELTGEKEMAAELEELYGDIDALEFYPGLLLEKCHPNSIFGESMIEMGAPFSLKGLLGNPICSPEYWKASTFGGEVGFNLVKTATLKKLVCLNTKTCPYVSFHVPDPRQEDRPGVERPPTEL
# human Adrenergic, Alpha 2c Receptor (Adra2C), ADRA2C (gene 152), sequence (P18825 whole entry, looked up): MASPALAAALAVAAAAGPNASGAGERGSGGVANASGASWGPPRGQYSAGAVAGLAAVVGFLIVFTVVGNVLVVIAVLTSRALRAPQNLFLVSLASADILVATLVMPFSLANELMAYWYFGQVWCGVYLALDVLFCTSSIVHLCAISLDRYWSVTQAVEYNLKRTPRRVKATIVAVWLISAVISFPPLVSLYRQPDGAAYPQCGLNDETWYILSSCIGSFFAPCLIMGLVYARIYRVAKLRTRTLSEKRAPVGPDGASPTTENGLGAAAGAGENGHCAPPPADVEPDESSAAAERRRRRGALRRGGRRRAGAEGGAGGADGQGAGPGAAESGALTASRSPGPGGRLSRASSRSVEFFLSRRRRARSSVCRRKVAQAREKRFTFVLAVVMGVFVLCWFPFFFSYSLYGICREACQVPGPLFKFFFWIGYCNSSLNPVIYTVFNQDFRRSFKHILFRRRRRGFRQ
# human Dopamine Receptor D2 (DRD2), DRD2 (gene 1813), sequence (P14416 whole entry, looked up): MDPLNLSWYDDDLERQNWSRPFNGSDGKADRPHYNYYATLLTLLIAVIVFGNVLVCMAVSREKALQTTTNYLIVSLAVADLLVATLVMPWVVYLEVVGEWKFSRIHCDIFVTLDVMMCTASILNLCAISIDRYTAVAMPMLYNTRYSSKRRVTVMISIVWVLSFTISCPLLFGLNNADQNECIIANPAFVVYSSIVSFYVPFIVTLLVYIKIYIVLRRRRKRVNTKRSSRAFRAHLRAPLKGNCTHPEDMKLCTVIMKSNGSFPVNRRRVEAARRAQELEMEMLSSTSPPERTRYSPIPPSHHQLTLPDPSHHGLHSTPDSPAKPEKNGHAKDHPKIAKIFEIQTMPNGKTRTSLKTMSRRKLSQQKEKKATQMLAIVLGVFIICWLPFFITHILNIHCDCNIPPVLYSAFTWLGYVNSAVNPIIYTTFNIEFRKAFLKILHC
# rat Monoamine Oxidase, MAO-B, Peripheral (MAOBP), Maob (gene 25750), sequence (P19643 whole entry, looked up): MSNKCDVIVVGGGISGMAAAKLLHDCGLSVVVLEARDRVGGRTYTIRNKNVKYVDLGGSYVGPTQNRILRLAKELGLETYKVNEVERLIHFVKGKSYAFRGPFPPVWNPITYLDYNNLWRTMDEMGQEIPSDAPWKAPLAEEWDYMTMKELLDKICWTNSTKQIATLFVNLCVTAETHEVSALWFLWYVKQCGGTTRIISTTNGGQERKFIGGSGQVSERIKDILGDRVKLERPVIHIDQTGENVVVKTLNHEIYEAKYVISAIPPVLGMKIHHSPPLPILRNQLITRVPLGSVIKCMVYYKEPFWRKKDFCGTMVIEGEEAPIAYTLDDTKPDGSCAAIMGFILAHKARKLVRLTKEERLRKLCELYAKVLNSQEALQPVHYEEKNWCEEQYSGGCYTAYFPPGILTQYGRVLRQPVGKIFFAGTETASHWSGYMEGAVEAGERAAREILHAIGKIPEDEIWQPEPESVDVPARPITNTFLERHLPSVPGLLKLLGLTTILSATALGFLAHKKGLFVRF
# human Adenosine A2a Receptor (AdoRA2a), ADORA2A (gene 135), sequence (P29274 whole entry, looked up): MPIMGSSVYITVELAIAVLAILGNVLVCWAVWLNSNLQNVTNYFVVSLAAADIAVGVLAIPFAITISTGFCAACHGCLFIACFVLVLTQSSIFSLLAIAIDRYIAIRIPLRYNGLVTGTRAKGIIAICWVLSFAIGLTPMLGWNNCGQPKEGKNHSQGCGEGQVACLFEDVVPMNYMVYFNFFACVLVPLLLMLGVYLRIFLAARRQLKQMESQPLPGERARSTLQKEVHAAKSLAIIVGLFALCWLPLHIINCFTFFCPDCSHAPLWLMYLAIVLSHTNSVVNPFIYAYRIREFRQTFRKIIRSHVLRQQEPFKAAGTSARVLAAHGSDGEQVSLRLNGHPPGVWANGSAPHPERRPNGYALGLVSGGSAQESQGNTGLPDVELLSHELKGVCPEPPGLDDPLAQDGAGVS
# Beta-2 adrenergic receptor (Homo sapiens), sequence (P07550 whole entry, looked up): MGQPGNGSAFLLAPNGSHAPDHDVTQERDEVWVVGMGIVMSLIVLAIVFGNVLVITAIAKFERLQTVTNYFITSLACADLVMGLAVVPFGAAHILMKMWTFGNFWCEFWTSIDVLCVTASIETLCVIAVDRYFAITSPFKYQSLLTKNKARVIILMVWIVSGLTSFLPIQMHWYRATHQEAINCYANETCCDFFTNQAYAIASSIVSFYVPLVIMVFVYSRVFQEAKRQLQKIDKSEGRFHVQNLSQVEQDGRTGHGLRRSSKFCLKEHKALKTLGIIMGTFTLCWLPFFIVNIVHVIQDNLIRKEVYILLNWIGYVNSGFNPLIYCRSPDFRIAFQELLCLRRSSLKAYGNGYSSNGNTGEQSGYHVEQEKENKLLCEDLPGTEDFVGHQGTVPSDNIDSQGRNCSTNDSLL
# human Adrenergic, Alpha 2A Receptor (Adra2A), ADRA2A (gene 150), sequence (P08913 whole entry, looked up): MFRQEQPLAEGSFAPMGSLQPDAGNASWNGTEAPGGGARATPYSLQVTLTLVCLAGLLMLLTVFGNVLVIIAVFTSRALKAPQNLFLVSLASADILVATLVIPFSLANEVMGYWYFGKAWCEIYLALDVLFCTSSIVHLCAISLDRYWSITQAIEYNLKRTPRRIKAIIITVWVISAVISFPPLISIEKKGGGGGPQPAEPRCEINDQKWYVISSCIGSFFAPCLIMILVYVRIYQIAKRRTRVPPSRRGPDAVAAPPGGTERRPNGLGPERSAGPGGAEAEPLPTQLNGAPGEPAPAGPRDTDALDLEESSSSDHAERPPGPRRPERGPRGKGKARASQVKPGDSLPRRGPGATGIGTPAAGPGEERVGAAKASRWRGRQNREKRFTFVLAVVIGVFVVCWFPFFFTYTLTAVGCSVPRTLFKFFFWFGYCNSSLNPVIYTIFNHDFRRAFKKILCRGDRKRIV
# guinea pig Leukotriene D4 Receptor (LTD4), CYSLTR1 (gene 100135514), sequence (Q2NNR5 whole entry, looked up): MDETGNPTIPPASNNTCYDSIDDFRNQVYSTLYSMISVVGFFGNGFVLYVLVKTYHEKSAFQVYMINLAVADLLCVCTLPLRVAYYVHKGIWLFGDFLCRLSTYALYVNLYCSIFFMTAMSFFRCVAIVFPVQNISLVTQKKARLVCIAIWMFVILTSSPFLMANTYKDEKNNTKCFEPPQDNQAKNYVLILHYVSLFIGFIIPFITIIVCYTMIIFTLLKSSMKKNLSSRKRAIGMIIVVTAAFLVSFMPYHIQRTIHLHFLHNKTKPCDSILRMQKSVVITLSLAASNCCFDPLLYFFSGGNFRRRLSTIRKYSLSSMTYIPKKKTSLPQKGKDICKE
# human Serotonin, 5-Hydroxytryptamine Receptor 5A (5HT5A), HTR5A (gene 3361), sequence (P47898 whole entry, looked up): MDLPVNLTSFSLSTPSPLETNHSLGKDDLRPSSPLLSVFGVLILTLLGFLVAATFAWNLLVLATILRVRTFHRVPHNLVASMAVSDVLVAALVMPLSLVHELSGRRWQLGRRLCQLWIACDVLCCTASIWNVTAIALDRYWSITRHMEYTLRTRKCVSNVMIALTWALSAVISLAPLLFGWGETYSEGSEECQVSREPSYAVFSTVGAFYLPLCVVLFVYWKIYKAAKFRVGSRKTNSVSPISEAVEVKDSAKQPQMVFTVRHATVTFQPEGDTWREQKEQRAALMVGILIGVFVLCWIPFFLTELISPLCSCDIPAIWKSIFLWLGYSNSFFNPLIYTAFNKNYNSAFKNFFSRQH
# human Serotonin, 5-Hydroxytryptamine Receptor 6 (5HT6), HTR6 (gene 3362), sequence (P50406 whole entry, looked up): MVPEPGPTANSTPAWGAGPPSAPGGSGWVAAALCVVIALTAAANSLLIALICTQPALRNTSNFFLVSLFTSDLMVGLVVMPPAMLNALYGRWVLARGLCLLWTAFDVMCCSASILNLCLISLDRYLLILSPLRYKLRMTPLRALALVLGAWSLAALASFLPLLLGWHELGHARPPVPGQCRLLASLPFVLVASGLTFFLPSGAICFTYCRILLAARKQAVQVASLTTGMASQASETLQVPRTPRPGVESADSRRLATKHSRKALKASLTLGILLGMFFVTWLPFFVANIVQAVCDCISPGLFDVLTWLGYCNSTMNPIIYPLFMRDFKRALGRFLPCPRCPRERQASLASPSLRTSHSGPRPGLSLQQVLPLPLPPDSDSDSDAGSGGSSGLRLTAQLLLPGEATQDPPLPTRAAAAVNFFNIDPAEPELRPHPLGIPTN
compound,measurement,setting,value
Nc1ccc(Cl)cc1,outcome,[1],inactive
ClC1=C(Cl)C2(Cl)C3C(Cl)C(Cl)CC3C1(Cl)C2(Cl)Cl (stereo unspecified),outcome,[2],inactive
same,outcome,[3],inactive
CC1(C)CN=C(NN=C(/C=C/c2ccc(C(F)(F)F)cc2)/C=C/c2ccc(C(F)(F)F)cc2)NC1,AC50,[1],5.74 µM (active)
same,AC50,[4],8.95 µM (active)
O=c1ssc(Cl)c1Cl,outcome,[1],inactive
CCOC(=O)c1ccccc1C(=O)OCC,outcome,[5],inactive
same,AC50,[6],15.2 µM (active)
CCN(CC)c1ccccc1,outcome,[5],inactive
CCCCOCCOP(=O)(OCCOCCCC)OCCOCCCC,AC50,[7],16.5 µM (active)
O=c1[nH]c2ccccc2c(=O)o1,AC50,[1],4.96 µM (active)
c1nc[nH]n1,outcome,[8],inactive
Oc1ccc(I)cc1,AC50,[6],19.9 µM (active)
Cc1ccc2c(c1N)C(=O)c1ccccc1C2=O,AC50,[6],25 µM (active)
same,AC50,[9],16.3 µM (active)
same,AC50,[10],4.77 µM (active)
CCC(C)(C)c1ccc(O)cc1,AC50,[11],25 µM (active)
same,outcome,[12],inactive
CCCCCCCc1ccc(O)cc1,outcome,[4],inactive
CC(Cc1ccc(OCC(=O)O)cc1)NCC(O)c1csc(C(F)(F)F)n1 (stereo unspecified),AC50,[13],25 µM (active)
CCOP(=S)(OCC)SCS(=O)(=O)CC,AC50,[6],7.29 µM (active)
CCCCN(CCCC)SN(C)C(=O)Oc1cccc2c1OC(C)(C)C2,outcome,[14],inactive
same,outcome,[15],inactive
same,outcome,[16],inactive
CCOP(=S)(Oc1ccc([N+](=O)[O-])cc1)c1ccccc1 (stereo unspecified),outcome,[15],inactive
Cc1ccc(N)cc1N,outcome,[17],inactive
CC(=O)c1ccc(-c2ccccc2)cc1,AC50,[6],18.6 µM (active)
N#Cc1c(-c2ccc(Cl)cc2)[nH]c(C(F)(F)F)c1Br,outcome,[10],inactive
CCCN(CCC)c1c([N+](=O)[O-])cc(C(C)C)cc1[N+](=O)[O-],outcome,[18],inactive
same,outcome,[15],inactive
same,outcome,[3],inactive
